Data from the supplement of paper PMC10515830.
Structures can show the parent of a compound that is named as a salt.

What was measured:
Conditions in all cases: 10 µM; exposure time 6 h
[1] = test system: Danio rerio larvae (5 dpf); assay: difference in excitability vs DMSO (percentage points); higher = more excitable than DMSO
In short: (§1)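 Library compounds were tested at 10 µM final in 100 µL egg water on wild-type 5 dpf zebrafish larvae in 96-well plates for 6 h, with 48 larvae per compound. After 3 h, plates at 28.5 ℃ were imaged every 6 s during a 3-h run of moving lines and 100 ms, 400Hz tones. Behaviours were quantified by Z-LaP Tracker and reported as the compound mean less the vehicle control mean, in percentage points.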

[2] = test system: Danio rerio larvae (5 dpf); assay: difference in startle response vs DMSO (percentage points); higher = stronger startle than DMSO
In short: as §1

[3] = test system: Danio rerio larvae (5 dpf); assay: difference in activity during first hour vs DMSO (percentage points); higher = more activity than DMSO
In short: as §1

[4] = test system: Danio rerio larvae (5 dpf); assay: difference in habituation to acoustic stimuli vs DMSO (percentage points); higher = more habituation than DMSO
In short: as §1

[5] = test system: Danio rerio larvae (5 dpf); assay: difference in combined optomotor response to red, green and blue moving lines vs DMSO (percentage points); higher = stronger optomotor response than DMSO
In short: as §1

| SMILES | difference in excitability [1] | difference in startle response [2] | difference in activity during first hour [3] | difference in habituation to acoustic stimuli [4] | difference [5] |
| --- | --- | --- | --- | --- | --- |
| Cc1cc(Nc2ncc(Cl)c(Nc3ccccc3S(=O)(=O)C(C)C)n2)c(OC(C)C)cc1C1CCNCC1 [Ceritinib] | 23.6 | -3.09 | -7.86 | -6.25 | -1.6 |
| CCCc1nc(C)c2c(=O)nc(-c3cc(S(=O)(=O)N4CCN(CC)CC4)ccc3OCC)[nH]n12 [Vardenafil (hydrochloride hydrate)] | 4.29 | 1.36 | 0.203 | 5.85 | 12.9 |
| CO/N=C(\C(=O)N[C@@H]1C(=O)N2C(C(=O)O)=C(COC(C)=O)CS[C@H]12)c1csc(N)n1 [Cefotaxime (sodium salt)] | 0.947 | 0.752 | 4.74 | 6.08 | 3.19 |
| CC(C)(CO)c1cc2cc(NC(=O)C3(c4ccc5c(c4)OC(F)(F)O5)CC3)c(F)cc2n1C[C@@H](O)CO | 16.7 | 3.44 | 15.2 | 6.02 | 6.53 |
| CCCC1O[C@@H]2C[C@H]3[C@@H]4CCC5=CC(=O)C=C[C@]5(C)[C@H]4[C@@H](O)C[C@]3(C)[C@]2(C(=O)CO)O1 (stereo not given in full) [Budesonide] | 4.9 | -3.47 | 4.24 | -2.87 | 12.5 |
| Clc1ccc2c(c1)CCc1cccnc1C2=C1CCNCC1 [Desloratadine] | 10.4 | 3.48 | 2.87 | -2.42 | 1.86 |
| CNCC[C@@H](Oc1ccccc1C)c1ccccc1 [Atomoxetine (hydrochloride)] | 21.7 | -9.34 | -21.4 | -3.36 | -0.351 |
| CC1(C)C[C@@H]1C(=O)N/C(=C\CCCCSC[C@H](N)C(=O)O)C(=O)O [Cilastatin] | -5.97 | 11.7 | 15 | -6.5 | 10.5 |
| O=c1ccc2ccc(OCCCCN3CCN(c4cccc5sccc45)CC3)cc2[nH]1 [Brexpiprazole] | 13.2 | -1.39 | 25.4 | -17.4 | -9.77 |
| Cc1cc2c(s1)Nc1ccccc1N=C2N1CCN(C)CC1 [Olanzapine] | 26.1 | -4.9 | 8.52 | -8.45 | 4.38 |
| CC(=O)O[C@H]1C(=O)[C@@]2(C)[C@H]([C@H](OC(=O)c3ccccc3)[C@]3(O)C[C@H](OC(=O)[C@H](O)[C@@H](NC(=O)c4ccccc4)c4ccccc4)C(C)=C1C3(C)C)[C@]1(OC(C)=O)CO[C@@H]1C[C@@H]2O [Paclitaxel] | -11.7 | -1.74 | -4.46 | 3.51 | -2.9 |
| CCOc1ccc(Cc2cc([C@]34OC[C@](CO)(O3)[C@@H](O)[C@H](O)[C@H]4O)ccc2Cl)cc1 [Ertugliflozin] | 0.00277 | -5.35 | 3.38 | 4.89 | 1.51 |
| Nc1cccc2c1CN(C1CCC(=O)NC1=O)C2=O (stereo not given) [Lenalidomide] | -0.5 | 7.32 | 0.485 | -0.169 | 5.58 |
| CN(C)[C@@H]1C(O)=C(C(N)=O)C(=O)[C@@]2(O)C(O)=C3C(=O)c4c(O)cccc4[C@@](C)(O)[C@H]3[C@H](O)[C@@H]12 [Oxytetracycline] | -1.74 | -1.21 | 20.6 | 5.81 | -0.914 |
| CCN1CC(CCN2CCOCC2)C(c2ccccc2)(c2ccccc2)C1=O (stereo not given) [Doxapram (hydrochloride hydrate)] | 1.64 | -4.79 | 16.8 | -5.51 | 1.89 |
| Nc1ccc(S(=O)(=O)Nc2ncccn2)cc1 [Sulfadiazine] | 11.9 | 4.72 | 7.75 | 1.42 | -1.28 |
| CC(=O)CCCCn1c(=O)c2c(ncn2C)n(C)c1=O [Pentoxifylline] | 11.4 | 2.26 | 8.3 | 4.08 | 6.01 |
| CCN1C(=O)NC(c2ccccc2)C1=O (stereo not given) [Ethotoin] | -4.35 | 11.7 | -2.99 | 0.909 | -3.6 |
| CC(=O)[C@]1(O)Cc2c(O)c3c(c(O)c2[C@@H](O[C@H]2C[C@H](N)[C@H](O)[C@H](C)O2)C1)C(=O)c1ccccc1C3=O [Idarubicin (hydrochloride)] | 12.5 | -1.2 | -5.02 | 1.34 | -1.01 |
| CN1C(C(=O)Nc2ccccn2)=C(O)c2ccccc2S1(=O)=O [Piroxicam] | 12.1 | 0.219 | 4.07 | -1.73 | -0.889 |
| Nc1nc(-n2cc(C(=O)O)c(=O)c3cc(F)c(N4CC(O)C4)c(Cl)c32)c(F)cc1F [Delafloxacin] | 14.4 | 12.8 | -8.49 | 7.81 | 9.67 |
| Cc1ccc(N(CC2=NCCN2)c2cccc(O)c2)cc1 [Phentolamine (mesylate)] | -0.363 | 0.261 | 20 | 5.59 | -2.55 |
| NC(=O)OCC(COC(N)=O)c1ccccc1 [Felbamate] | -5.58 | 2.01 | 9.63 | -0.648 | 2.98 |
| C/C(O)=C(\C#N)C(=O)Nc1ccc(C(F)(F)F)cc1 | 5.48 | 1.5 | -4.86 | 6.45 | 3.09 |
| NC(=O)N1c2ccccc2C=Cc2ccccc21 [Carbamazepine] | -5.41 | 5.12 | -2.57 | 0.458 | 11.2 |

| SMILES | difference in excitability [1] | difference in startle response [2] | difference in activity during first hour [3] | difference in habituation to acoustic stimuli [4] | difference [5] |
| --- | --- | --- | --- | --- | --- |
| CC(=O)[C@H]1CC[C@H]2[C@@H]3CCC4=CC(=O)CC[C@]4(C)[C@H]3CC[C@]12C [Progesterone] | 3.92 | -7.45 | -21.2 | -12.3 | -17.3 |
| OB1OCc2cc(F)ccc21 | 13.7 | -1.36 | -11.7 | 2.38 | 4.85 |
| NCCCC(O)(P(=O)(O)O)P(=O)(O)O [Alendronate (sodium hydrate)] | -4.92 | 0.325 | -3.96 | -4.98 | 5.9 |
| N#Cc1ccc2[nH]cc(CCCCN3CCN(c4ccc5oc(C(N)=O)cc5c4)CC3)c2c1 [Vilazodone (hydrochloride)] | 12.6 | -3.13 | -16.6 | -3.2 | -4.96 |
| CC(C)CN(C[C@@H](O)[C@H](Cc1ccccc1)NC(=O)O[C@H]1CO[C@H]2OCC[C@H]21)S(=O)(=O)c1ccc(N)cc1 [Darunavir] | -1.86 | 0.437 | 0.73 | 2.66 | 5.61 |
| CC(=O)NO [Acetohydroxamic Acid] | 12 | 9 | -12.9 | 3.36 | -4.35 |
| COC(=O)/C=C/C(=O)OC [Dimethyl fumarate] | 19.8 | -1.87 | 20.1 | -2.23 | 12 |
| C[C@@H]1C[C@H]2[C@@H]3CCC4=CC(=O)C=C[C@]4(C)[C@@]3(Cl)[C@@H](O)C[C@]2(C)[C@@]1(OC(=O)c1ccco1)C(=O)CCl [Mometasone Furoate] | 11.9 | 0.167 | 1.33 | 0.89 | 3.46 |
| C[C@@H](O)[C@H]1C(=O)N2C(C(=O)O)=C(S[C@@H]3CN[C@H](C(=O)Nc4cccc(C(=O)O)c4)C3)[C@H](C)[C@H]12 [Ertapenem (sodium salt)] | 3.87 | 3.36 | 14.7 | 7.59 | 3.82 |
| CN1CCC(=C2c3ccccc3C=Cc3ccccc32)CC1 [Cyproheptadine (hydrochloride hydrate)] | 6.61 | -4.47 | -3.08 | -11.2 | -16.4 |
| Clc1ccc(C(Cn2ccnc2)OCc2csc3c(Cl)cccc23)c(Cl)c1 (stereo not given) [Sertaconazole (nitrate)] | 4.31 | -8.13 | -18.2 | -10 | -11.3 |
| COc1c(N2C[C@@H]3CCCN[C@@H]3C2)c(F)cc2c(=O)c(C(=O)O)cn(C3CC3)c12 [Moxifloxacin (hydrochloride)] | 22.9 | 4.54 | 5.78 | 3.51 | 3.81 |
| O=C(O)C1(C(=O)O)CCC1.[NH2-].[NH2-].[Pt+2] [Carboplatin] | -3.06 | -1.15 | -11.9 | 0.48 | -2.73 |
| CC(C)(C)c1nc(-c2cccc(NS(=O)(=O)c3c(F)cccc3F)c2F)c(-c2ccnc(N)n2)s1 [Dabrafenib] | 1.22 | 0.607 | 3.67 | -5.97 | -1.51 |
| CN1CCC[C@@H]1CCO[C@](C)(c1ccccc1)c1ccc(Cl)cc1 [Clemastine (fumarate)] | 26.5 | -6.88 | -0.468 | -2.97 | 6.17 |
| C[C@@H](O)[C@H]1C(=O)N2C(C(=O)O)=C(S[C@@H]3CN[C@H](CNS(N)(=O)=O)C3)[C@H](C)[C@H]12 [Doripenem (hydrate)] | 0.847 | -3.28 | 18.4 | -1.56 | -1.12 |
| CC(C[N+](C)(C)C)OC(N)=O (stereo not given) [Bethanechol (chloride)] | 1.05 | -0.356 | -9.77 | 0.388 | -6.5 |
| CC(CN1c2ccccc2Sc2ccccc21)N(C)C (stereo not given) [Promethazine (hydrochloride)] | 7.65 | -2.21 | 16.6 | -3.09 | 4.32 |
| COc1cc(Nc2ncc(F)c(Nc3ccc4c(n3)N(COP(=O)(O)O)C(=O)C(C)(C)O4)n2)cc(OC)c1OC [R788 (sodium salt)] | 4.23 | 4.11 | 7.65 | -1.65 | 2.43 |
| CC(=O)O[C@@]12CO[C@@H]1C[C@H](O)[C@@]1(C)C(=O)[C@H](O)C3=C(C)[C@@H](OC(=O)[C@H](O)[C@@H](NC(=O)OC(C)(C)C)c4ccccc4)C[C@@](O)([C@@H](OC(=O)c4ccccc4)[C@H]21)C3(C)C [Docetaxel (hydrate)] | 4.98 | -2.23 | -2.75 | -0.117 | -1.11 |
| CCCCCCOC(=O)NC(=N)c1ccc(NCc2nc3cc(C(=O)N(CCC(=O)OCC)c4ccccn4)ccc3n2C)cc1 [Dabigatran etexilate] | 7.34 | 2.07 | -7.27 | 0.895 | 2.07 |
| N[C@@H]1CCCCN(c2c(F)cc3c(=O)c(C(=O)O)cn(C4CC4)c3c2Cl)C1 [Besifloxacin (hydrochloride)] | 13 | 0.0054 | 5.97 | -5.08 | 0.455 |
| Nc1cccc2c1C(=O)N(C1CCC(=O)NC1=O)C2=O (stereo not given) [Pomalidomide] | 0.1 | 2.2 | 0.787 | 2.64 | 1.26 |
| CCCCNC(=O)NS(=O)(=O)c1ccc(C)cc1 [Tolbutamide] | 1.04 | -0.31 | 15.1 | 0.867 | 0.664 |
